# In the OligoGym collection:
# Target: PRR3
# Assay: pooled miR-30 sensor sort-seq; sequence = guide strand
# Details: shRNA
# Further: reference of the scale not given here.
row,Sequence,sensor-assay potency score (higher = more potent)
1,TGATCCTGGAGGACCTCTGTGA,-0.51
2,TCCTTGTGAAAGCTTCCCCTGG,-1.31
3,TTGTCTTCCATAACCTGGGGGT,-0.114
4,TAACTCTGCACCAGTCACCCAA,-0.887
5,TTGATAAGAGACCAGCTTTTGA,-1.38
6,TCAGTGGTCCCCTTGATCCTGG,-0.862
7,TTTTTGGCAAAATGTCGGCAGA,-1.27
8,TAGGAAGTAACTCTGCACCAGT,-0.0951
9,TTCTTGATAAGAGACCAGCTTT,-0.745
10,TTTGTCTTCCATAACCTGGGGG,0.295
11,TCTGCATTGACTCCCCACCAAC,-1.61
12,TCGAGGGTTTCTCTGTTCCTTG,-0.785

# Target: PRR5
# Assay: as above
# Details: shRNA
row,Sequence,sensor-assay potency score (higher = more potent)
1,TGTTGTAGCTCTTGGAGCGCAC,-0.639
2,TAGTCCTCAGTCACGCCCCTGG,-0.743
3,TTGTGGATGCTGTTCCAGGTGG,-1.05
4,ATCTCCGACACAGAGTGCCTGC,-0.984
5,TTCAGAATCCGAGTCCACGGAC,-1.2
6,TCACTGAAGAAGAAGTCCCAGG,-0.956
7,ATCCTCTAGCTTCACACTGAGG,-1.85
8,TCGTGGGGTACAGTCTGCTGGG,-0.767
9,TGGTCCACCAGGTTCTCCGGGC,-0.928
10,TAGCTTCACACTGAGGGTGATG,-1.08
11,TTCTGTCCCTCATAGAAGCGAA,-1.06
12,TCTAGCTTCACACTGAGGGTGA,0.389

# Target: PRRX2
# Assay: as above
# Details: shRNA
row,Sequence,sensor-assay potency score (higher = more potent)
1,TCGCTGAGGTTGACGCGCCGGG,-1
2,TAGGACTTGAGCAGCGAGGCAG,-0.751
3,TTGGCCTTGAGACGGAGGCTGG,-0.803
4,TTGGTTTTAATACACAAACTAA,-1.05
5,ATAATCTGGACTCAGGGCGGTG,-1.16
6,TTTTCTATTGCTGTCCACCCAG,-0.328
7,TAGGGGGACGAGGCTGTCCAGG,-1.31
8,TTCCTGCGGAACTTGGCGCGGC,-0.664
9,TAGGGTGGCACTGTGCTGTAGG,0.726
10,TTCTTCTTCCGCTTGGCGGCGC,-0.268
11,TTTCTATTGCTGTCCACCCAGG,-1.08
12,TTGAGCAGCGAGGCAGAGCGGC,-1.11
